Source: PubChem (several laboratories)
Only some compounds are listed: those with a hit (about 3.4% of all), similar ones and a draw of the others.
p47phox inh – p47phox (human) inhibition; inhibition, % at 24.7 µM; 0.53% of 220,000 active; P14598; p47phox/p22phox peptide binding, fluorescence polarization, 2 h;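 further: 0% = p47phox with labelled peptide and 100% = labelled peptide alone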
Mcl1 Noxa PPI – disrupts binding of human Mcl-1 to Noxa peptide. Q07820. 1.5% of 220,000 active. TR-FRET Mcl-1/Noxa peptide binding, 2 h. inhibition, % at 21.7 µM. AID 1022;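 active means compounds that cut the protein-peptide binding signal by more than 50% relative to plate controls in a single-dose test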;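 further: His-tagged Mcl-1 with rhodamine Noxa BH3 peptide and terbium anti-His antibody; 0% = Mcl-1 plus Noxa peptide wells and 100% = peptide-only wells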
Target sequence (Q07820 whole entry, looked up): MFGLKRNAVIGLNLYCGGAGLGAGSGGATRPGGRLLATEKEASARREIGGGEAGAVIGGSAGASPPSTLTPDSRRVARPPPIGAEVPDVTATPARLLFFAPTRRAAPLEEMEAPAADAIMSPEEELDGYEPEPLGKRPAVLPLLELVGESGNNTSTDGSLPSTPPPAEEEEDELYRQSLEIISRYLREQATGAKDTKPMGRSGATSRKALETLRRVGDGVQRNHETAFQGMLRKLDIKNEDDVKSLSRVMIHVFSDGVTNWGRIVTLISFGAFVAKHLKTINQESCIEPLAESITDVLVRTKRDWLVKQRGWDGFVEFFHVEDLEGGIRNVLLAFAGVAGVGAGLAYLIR
Mcl1 Bid PPI – disrupts binding of human Mcl-1 to Bid peptide | Q07820 | TR-FRET Mcl-1/Bid-Dy647 peptide binding, 1536-well | inhibition, % at 21.7 µM | 0.97% of 220,000 active | AID 1021;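 active means compounds that cut the binding signal by more than half at the single screening dose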;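 further: His-tagged Mcl-1 with europium anti-His antibody binding Bid BH3 peptide; 0% = Mcl-1 plus peptide wells and 100% = peptide-only wells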
Bim-Mcl-1 – inhibitors of Bim-Mcl-1 interaction, human. Q07820. inhibition, % at 10 µM. 0.1% of 190,000 active. Bead-based flow cytometry, Bim peptide-Mcl-1 binding; in the data active means inhibition above about 40%;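 further: 0% = no compound tracer wells and 100% = peptide blocker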
14-3-3 Bad PPI – disrupts binding of bovine 14-3-3 zeta to phospho-Bad peptide. TR-FRET 14-3-3zeta/Dy647-pBad peptide displacement, 1 h. 0.71% of 220,000 active. AID 781. P63103. inhibition, % at 21.7 µM;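 active means inhibition above about 70%, limit read from the data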;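 further: 0% = full 14-3-3 plus peptide FRET controls and 100% = background without 14-3-3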
Target sequence (P63103 whole entry, looked up): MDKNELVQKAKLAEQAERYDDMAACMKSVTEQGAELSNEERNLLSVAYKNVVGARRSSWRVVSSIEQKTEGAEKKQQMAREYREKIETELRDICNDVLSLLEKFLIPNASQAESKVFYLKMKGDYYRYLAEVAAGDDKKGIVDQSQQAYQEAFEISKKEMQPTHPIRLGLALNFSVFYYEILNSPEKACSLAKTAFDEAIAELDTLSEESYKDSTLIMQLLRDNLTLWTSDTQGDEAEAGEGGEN
eIF4E 4G PPI – inhibitors of eIF4E and eIF4G interaction in translation initiation | P63073+Q04637 | TR-FRET eIF4E-eIF4GI(517-606) binding, 2 h | inhibition, % at 21.7 µM | 0.37% of 220,000 active;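 further: 0% = full FRET control wells and 100% = background wells lacking eIF4GI fragment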
* marks the source's active call; other numbers are inactive results; . = no result shown; [ ] = another dose, or the depositor's remark.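 How the source made its calls, unless noted: active means inhibition above about 30% (limit read from the data); inactive means the rest.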

SMILES | p47phox inh | Mcl1 Noxa PPI | Mcl1 Bid PPI | Bim-Mcl-1 | 14-3-3 Bad PPI | eIF4E 4G PPI
COc1cc(N2CCCC2)c(OC)cc1/C=C(/C#N)c1cccc(F)c1 | 4 | 80* | -21 | -22 | -6 | 3
CCOc1ccc(CCNC(=O)c2cc(C)nn2-c2ccccc2)cc1 | 0 | -4 | -30 | . | 2 | -5
CC(C)c1ccc(/C=N/n2cnnc2)cc1 | 8 | -9 | -13 | . | 2 | -1
Cc1ccc(/C=C2\SC(=S)N(C3CCS(=O)(=O)C3)C2=O)o1 (stereo not given) | -20 | -6 | -59 | 7 | -3 | 3
Cc1cccc(C2C3=C(Nc4[nH]n(-c5ccccc5)c(=O)c42)c2ccccc2C3=O)c1 (stereo not given) | -11 | 65* | -38 | -4 | -1 | 13
CC1CC(C)CN(C(=S)Nc2ccc3nc4n(c(=O)c3c2)CCCCC4)C1 (stereo not given) | 0 | 4 | -65 | -1 | -18 | -4
COc1ccc(-c2cc(C(F)(F)F)nc(N3CCOCC3)n2)cc1OC | -6 | 14 | 91* | 6 | -1 | 2
O=C(C1CCN(S(=O)(=O)c2cccnc2)CC1)N1CCN(c2cccc(Cl)c2)CC1 | -4 | 6 | -25 | 0 | 2 | 86*
COc1cc(C(=O)N2CCN(Cc3ccccc3C(F)(F)F)CC2)cc(OC)c1OC | -2 | 40 | 48 | -3 | 35 | 1
COc1ccc(OC)c(C2=C/C(=C/c3ccccn3)C(=O)O2)c1 | -4 | 22 | -7 | -3 | 5 | -3
COc1ccc(-c2csc(NC(=O)/C(N=Nc3ccccc3)=C(\C)O)n2)cc1 | -16 | 9 | -33 | 41* | -12 | -5
COc1cc(/C=N/NC(=O)c2cccc(S(=O)(=O)N3CCCCC3)c2)cc(Br)c1O | -14 | 72* | -43 | 0 | -25 | 5
Nc1cc(Oc2ccc(F)cc2F)cc([N+](=O)[O-])c1 | -2 | -13 | -7 | -2 | -4 | 8
CC(=O)NS(=O)(=O)c1ccc(NC(=O)c2ccc3c(c2)C(=O)N(CCC(C)C)C3=O)cc1 | 59* | 13 | -18 | -4 | 0 | 17
Cc1ccc(-c2cc(C(=O)N3CCN(c4ncccn4)CC3)c3cc(Br)ccc3n2)o1 | -16 | 79* | 21 | 4 | -6 | -4
COc1ccc(Cc2nnc(NS(=O)(=O)c3ccc(Cl)cc3)s2)cc1OC | -5 | 26 | -23 | -3 | 41 | 0
COC(=O)c1ccc(CNC(=O)COC(=O)COc2ccc(OC)cc2)cc1 | -18 | 1 | 1 | -4 | -11 | 2
CC(C)(C)N=C1NN=C(c2cc3ccccc3o2)CS1 | -1 | 71* | -11 | -4 | -7 | 2
N#Cc1ccsc1NC(=O)c1cccc([N+](=O)[O-])c1 | -22 | 54* | -29 | 0 | -8 | 6
COCCNC(=O)C(=O)NCCN1CCNCC1 | 0 | -4 | 2 | -2 | 10 | 4
Cc1ccc(C(=O)NC(=O)OCCn2c(C)cnc2[N+](=O)[O-])cc1 | 10 | 8 | 5 | 0 | 74* | 1
O=C(CSCc1ccc(Cl)cc1)N/N=C/c1ccc(OCC(=O)Nc2ccccc2)cc1 | 1 | 6 | 58* | 3 | 3 | -5
CC1CCN(Cc2nc(-c3ccccc3)no2)CC1 | -10 | 11 | 15 | 0 | 76* | 2
C=CCc1ccc(OCCCCN2CCC(C)CC2)c(OC)c1 | -5 | 7 | 39 | -10 | 14 | 7
Cc1cc(NS(=O)(=O)c2ccc(NC(=O)c3cc4cc(Br)ccc4oc3=O)cc2)no1 | -21 | -11 | 57* | -4 | 53 | 12
SMILES | p47phox inh | Mcl1 Noxa PPI | Mcl1 Bid PPI | Bim-Mcl-1 | 14-3-3 Bad PPI | eIF4E 4G PPI
Cc1nc2ccccn2c1C(=O)NC1CCCc2ccccc21 (stereo not given) | -9 | 17 | -24 | -1 | -2 | -2
C=CCn1c(SCC(=O)Nc2cc(NC(C)=O)ccc2OC)nnc1-c1ccccn1 | -24 | 21 | -13 | 0 | -5 | 2
O=C(COc1ccccc1)Nc1ccc2c(c1)Cc1cc(NC(=O)COc3ccccc3)ccc1-2 | 9 | 20 | 22 | 113* | 28 | 2
COc1cc(OC)cc(C(=O)N2CCC(N3CCN(c4ccccc4OC)CC3)CC2)c1 | -12 | 14 | 57* | -4 | 43 | -3
O=C(NCc1ccccc1)c1sc(=S)n2c1[nH]c(=O)c1ccccc12 | -40 | 52* | -21 | 1 | 35 | 11
CCOC(=O)c1ccc(NC(=O)Oc2ccccc2)cc1 | -4 | 15 | 100* | 2 | -5 | -5
CCS(=O)(=O)C(C)(CCl)C(=O)Nc1ccc(C(=O)OC)cc1 (stereo not given) | -3 | -10 | -7 | . | -2 | -1
COc1cccc(C2=NN(C(=O)c3cccs3)C(O)(C(F)(F)F)C2)c1 (stereo not given) | -23 | 13 | 7 | -3 | -12 | 6
O=c1ccc2c(o1)/C(=C/C=C(Cl)Cl)CCC2 | -1 | 49 | 59* | 0 | 21 | 6
CCC(C)(C)c1ccc(OCCCC[n+]2ccc(C)cc2)c(C(C)(C)CC)c1 | 33* | 6 | 9 | 0 | 20 | 9
S=c1[nH]nc(-c2ccco2)n1/N=C/c1cccs1 | 3 | 21 | -24 | 0 | -7 | 8
Cc1ccc(S(=O)(=O)Nc2ccnc3ccccc23)cc1 | -7 | -2 | 63* | 0 | 11 | 4
O=C(CCC1CCCN(C(=O)c2ccsc2)C1)NCc1ccc(F)c(F)c1 (stereo not given) | 6 | -34 | -4 | 0 | -2 | -2
Cc1ccc(NC(=O)NC(=O)N(C(C)C)S(=O)(=O)c2ccc(C)cc2)cc1 | -6 | 11 | -8 | -26 | -1 | -2
O=C(CNC(=O)c1ccc(S(=O)(=O)N2CCCC2)cc1)N/N=C/c1ccc(Cl)cc1Cl | -2 | 7 | -6 | 98* | -1 | -16
CC1=C(C#N)C(=O)NC(=O)/C1=C\c1ccc(-c2ccc(C)cc2[N+](=O)[O-])o1 | -6 | 95* | 75* | 0 | 48 | 33*
COc1cccc(OC)c1C(=O)N1CCN(Cc2ccccc2C(F)(F)F)CC1 | -2 | 26 | 43 | -5 | 84* | -5
CCc1ccccc1N1CSC2=C(C#N)C(c3cc(OC)c(OC)cc3OC)CC(=O)N2C1 (stereo not given) | 31* | 29 | -54 | -2 | 12 | 18
Cc1nn2c(COc3ccc(NC(=O)C(C)C)cc3)nnc2c2ccccc12 | -7 | 3 | -34 | 0 | 85* | 0
Cc1nn2c(Nc3ccccc3)c3c(nc2c1-c1ccccc1)CCC3 | 2 | 14 | -32 | -2 | 82* | 4
Cc1cc(NC(=O)CCC(=O)NNC(=O)c2ccc(C(C)(C)C)cc2)no1 | 4 | -8 | -37 | -2 | 17 | 11
CCN(CC)c1ccc(NC2=C(Cl)C(=O)c3ccccc3C2=O)cc1 | 35* | 89* | 7 | -2 | 3 | 19
CN1C(=O)N(C)C2(c3ccccc3)NC(=O)NC12c1ccccc1 (stereo not given) | -8 | 15 | -27 | 0 | -6 | 3
Cc1ccc(C)c(-n2c(-c3ccc(Br)cc3)csc2=NC(=O)c2ccccc2F)c1 | -8 | -80 | -11 | . | -23 | -24
